# Assay results published in ChEMBL document CHEMBL3988442, “University of Dundee, Small-Polar-MMV Screening Library” (2021).
# In all, about 48,000 compounds went through this assay and about 13,000 (27%) showed an effect of 50% or more. This is one part of the list.
# System: Wolbachia pipientis
# Assay: Anti-Wolbachia Cell-Based Screen
# Type: functional
# Set-up: scale not given: in the data most compounds retested in dose-response had high values
# Settings: 5 µM
row,SMILES,Percent Effect
1,CC(C)(C)NC(=O)C1CSCN1S(=O)(=O)c1cccc(F)c1 (stereo unspecified),1.077%
2,Cc1ccccc1CN1CC[C@@]2(O)CCN(C(=O)C3CCC3)C[C@H]2C1,-8.444%
3,CC(=O)N1N=C(c2ccccc2)OC1C(=O)NCCN(C(C)C)C(C)C (stereo unspecified),125.8%
4,COc1coc(C(=O)Nc2nc(C)cs2)cc1=O,134.8%
5,Cc1cccc(C2(CNC(=O)C(C)NC(N)=O)CCCC2)c1 (stereo unspecified),-11.64%
6,CCC(O)(CNCc1ccncc1)c1ccc(Br)cc1 (stereo unspecified),15.97%
7,Cc1oc(C(=O)O)cc1S(=O)(=O)Nc1cc(F)ccc1F,110.8%
8,CCOc1ccc(-n2nc(C)c(CC(C)=O)c2C)cc1C(N)=O,-4.424%
9,CN(CC1(O)CCCN(CCC2CCCCC2)C1=O)C1CCOCC1 (stereo unspecified),-1.971%
10,Cc1nc2n(n1)CC(NCC(=O)NCCC1=CCCCC1)CC2 (stereo unspecified),18.92%
11,CCc1nc(C2CCCN2c2ncc(Br)cn2)no1 (stereo unspecified),-1.956%
12,c1coc(CNCC2Cn3nncc3CO2)c1 (stereo unspecified),91.63%
13,Cc1nc(CN2CCC3(CCCN(Cc4ccncc4)C3)C2=O)cs1.O=C(O)C(F)(F)F.O=C(O)C(F)(F)F.O=C(O)C(F)(F)F (stereo unspecified),97.27%
14,CCC1=N[C@@]2(CC[C@@H]3CN(S(=O)(=O)CC)C[C@@H]32)C(=O)N1CC,5.096%
15,CCS(=O)(=O)N1CC(c2nc(-c3cccs3)no2)C1,0.556%
16,CCCc1noc(CCC(=O)N2CCCC(n3ccnc3C)C2)n1 (stereo unspecified),4.516%
17,CC(C)C(=O)N1CCCC2(CCCN2CC2CCCC2)C1.O=C(O)C(F)(F)F (stereo unspecified),4.18%
18,CC(C)NC(=O)NC[C@H]1OC[C@@H](NCc2ccccc2F)[C@@H]1O,-8.31%
19,c1ccc(-c2noc([C@@H]3Cc4nc[nH]c4CN3)n2)cc1,-8.482%
20,CCC[C@H]1CN(c2nccc(OC)n2)C[C@@H]1NS(=O)(=O)N(C)C,12.34%
21,O=C(Cc1ccccn1)N1CCc2c(O)nc(-c3cnccn3)nc2C1,94.87%
22,CCOCC(=O)N1Cc2nccn2CC(CN(C)C)C1 (stereo unspecified),110.3%

row,SMILES,Percent Effect
1,CCNC(=O)NC(=O)CNC(C)(CC)c1nc(C)cs1 (stereo unspecified),6.164%
2,CCc1nnc(CN2CCN(C(C)=O)CC2)o1,-9.857%
3,CC(NC(C)(C)CN)c1ccccc1 (stereo unspecified),-0.2011%
4,O=C(O)C(F)(F)F.O=C(c1cscn1)N1CC[C@@H]2[C@@H]1CCN2C1CCOC1 (stereo partly specified),99.27%
5,Cc1ccc(C(=O)N(C)Cc2nccn2CC(F)(F)F)cn1,108.9%
6,Cc1cccc(COc2ccccc2C(=O)N2CCC(C(N)=O)CC2)c1,0.1214%
7,CO[C@@H]1CCN(Cc2ccc(C)o2)[C@H]1Cc1ccccc1.O=C(O)C(F)(F)F,10.3%
8,COc1ccc2c(c1)OC1(CCN(Cc3ccccc3C)CC1)CC2=O,114.8%
9,CCn1cncc1CN(Cc1ccc(OC)cc1OC)CC1CCCO1.O=C(O)CC(O)(CC(=O)O)C(=O)O (stereo unspecified),91.73%
10,CC(C)Oc1ccc(CNC(=O)CC(F)(F)F)cc1F,4.736%
11,Cc1nc2ccccc2nc1CN1CCCCC1Cn1cncn1 (stereo unspecified),-2.917%
12,O=C(c1cnc(C2CC2)s1)N1CCCC(n2cccn2)C1 (stereo unspecified),6.794%
13,Cc1noc(C)c1CN1CCC2(CC1)C(c1cnn(C)c1)CC(=O)N2C.O=C(O)C(F)(F)F (stereo unspecified),113.4%
14,NC(=O)CCSCc1ccc(Br)c(F)c1,-4.384%
15,CCOc1cc(/C=C/c2ncc(C(=O)NC)s2)ccc1OC,34.03%
16,CN(C)c1cc(C(=O)N2CCN(S(C)(=O)=O)CC2)ccn1,-8.698%
17,CSCCCN1CCC(c2nnc(Cn3ccnc3)n2C2CC2)CC1,14.62%
18,CNC1CCN(C2CCN(c3ccc(-c4ccco4)cc3)CC2)CC1,-8.193%
19,Cc1nonc1NC(=O)C1SCCc2sccc21 (stereo unspecified),-12.22%
20,O=C(c1ncn2c(C3CCN(CC4CC4)CC3)ccnc12)N1CCCC1,-17.31%
21,Cc1nnc2n1CCN(C(=O)c1cnc3c(cnn3C(C)C)c1)C2,-12.78%
22,O=C1CN(Cc2cnc3c(-c4ccccc4)cnn3c2)CCCN1,-7.334%

row,SMILES,Percent Effect
1,O=C1CC(c2cccs2)c2cnn(C3CCCC3)c2N1 (stereo unspecified),48.91%
2,FC1(F)CCN(Cc2cccnc2)CC12CCN(c1cnccn1)C2.O=C(O)C(F)(F)F.O=C(O)C(F)(F)F.O=C(O)C(F)(F)F (stereo unspecified),109.7%
3,Cc1ccc(Cl)c2c1C1(NC(=O)c3cccnc3N1)C(=O)N2 (stereo unspecified),-5.673%
4,CSCCC(=O)N1CC[C@@H](N2CCN(c3ccccc3F)CC2)[C@H](O)C1,-0.8189%
5,Cl.c1cc(CNCc2ccc3c(c2)CCO3)cc(N2CCOCC2)n1,-6.468%
6,COC(=O)N1CCC(NC2CCSCC2)C1 (stereo unspecified),-0.02013%
7,CN(C)CCN1C[C@@H]2CN(C(=O)C3CCOC3)C[C@@H]2C1=O.O=C(O)C(F)(F)F (stereo partly specified),-5.233%
8,Cc1cc(S(=O)(=O)NCC(O)c2sccc2C)ccc1F (stereo unspecified),4.369%
9,Cc1cnn(CCNCc2c(C)nn(-c3ccccc3)c2C)c1,2.27%
10,Cc1ccccc1SCC(=O)N[C@H]1CC[C@H](n2cnnc2)CC1,-8.466%
11,CC(C)Oc1ccccc1C(=O)NC1CC(=O)N(CC(F)(F)F)C1 (stereo unspecified),-7.447%
12,Cn1cc(C[C@H]2[C@@H](OCC3CC3)CCN2C(=O)c2ccc[nH]2)cn1,-34.09%
13,Cc1[nH]ccc1C(=O)N1CCC2(CC1)c1nc[nH]c1CCN2CC(C)C,14.8%
14,O=C([C@@H]1C[C@@H]2CCN(C3CCOCC3)C[C@@H]2O1)N1CCOCC1,114%
15,Cc1ccc(Cl)cc1N1CCC(CNC(=O)CCn2ccnc2)C1 (stereo unspecified),19.22%
16,O=C(c1ncoc1C1CC1)N1CCCN(CCCc2ccccc2)CC1,104.8%
17,CC(C)c1noc(CCC(=O)Nc2cc(C(F)(F)F)c[nH]c2=O)n1,-36.07%
18,O=C(NCCc1ccccc1)C1CCCN(c2ccc3nncn3n2)C1 (stereo unspecified),7.633%
19,OC[C@@H]1CCCN1c1ccc(-c2nc(CCc3ccccc3)no2)cn1,1.286%
20,CCOCC1CN(C(=O)c2ccncn2)Cc2cnn(C)c21.O=C(O)C(F)(F)F (stereo unspecified),-8.665%
21,Cc1nc(C(=O)N2CCCC(n3cncn3)C2)cs1 (stereo unspecified),-4.147%
22,Cc1cnn(CCCn2c(C)cc(C(F)(F)F)cc2=O)c1,-18.2%
